V-ATPase pH = regulators of yeast V-ATPase proton pumping, primary screen, pHLuorin cytosolic pH fluorescence; response, % at 10 µM; S. cerevisiae; hit rate 0.37% among 350,000; AID 504577, 2011; in the data active = response mostly above about 7.3%, no sharp cut-off; inactive = mostly below about 5.4%; also: actives read high
NALP1 yeast inh = NALP1 inflammasome inhibitors in reconstituted yeast, colorimetric, S. cerevisiae, triplicate retest; S. cerevisiae NALP1/ASC/caspase-1 growth, X-gal OD620, 72 h; hit rate 0.61% among 280,000; inhibition, % at 10 µM; AID 2071, 2009; in the data active = inhibition mostly above about 24%, no sharp cut-off; inactive = mostly below about 32%
TIM10 inh = growth inhibitors of isogenic TIM10 control yeast, primary screen, counter-screen for tim10-1 yeast inhibitor project, luminescence, uHTS | S. cerevisiae TIM10 strain growth, BacTiter-Glo luminescence, 24 h | inhibition, % at 10 µM | hit rate 1.4% among 330,000 | AID 463195, 2010;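 active = inhibition of 40% or more at the single tested concentration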;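 also: wild-type TIM10 isogenic control strain grown at permissive 25 °C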
NLRP3 yeast inh = NALP3 inflammasome inhibitors in reconstituted yeast, primary screen, luminescence, uHTS; hit rate 0.39% among 330,000; inhibition, % at 10 µM; Yeast reconstituted NLRP3/ASC/caspase-1, beta-gal luminescence, 24 h;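 active = inhibition of 50% or more; inactive = inhibition below 50%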
tim10-1 inh = growth inhibitors of tim10-1 mutant yeast, primary screen, luminescence, uHTS. hit rate 2.2% among 330,000. inhibition, % at 20 µM. AID 463190, 2010. S. cerevisiae tim10-1 ts strain growth, BacTiter-Glo, 24 h;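 active = inhibition of at least 40%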;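 also: mutant grown at 25 °C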
tim23-1 inh = growth inhibitors of tim23-1 mutant yeast, primary screen, luminescence, uHTS. hit rate 1.3% among 330,000. inhibition, % at 20 µM. S. cerevisiae tim23-1 growth, BacTiter-Glo luminescence, 24 h. AID 463212, 2010;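 active = growth inhibition of the mutant yeast at or above 50%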;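 also: temperature-sensitive mutant grown at 25 °C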
tim23-1 conf = tim23-1 mutant yeast growth inhibitors, confirmation, luminescence, single concentration; shares compounds with tim23-1 inh; S. cerevisiae tim23-1 growth, BacTiter-Glo luminescence, 24 h; inhibition, % at 20 µM; hit rate 83% among 4,400;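 active = inhibition above about 39% in either of two replicate wells at 20 µM, limit read from the data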;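 also: temperature-sensitive tim23-1 mutant grown at 25 °C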
A number is an active result; 0 = inactive; - = no result shown. Hits are enriched below; roughly 4.2% of the tested compounds scored in any of these assays.

SMILES	V-ATPase pH	NALP1 yeast inh	TIM10 inh	NLRP3 yeast inh	tim10-1 inh	tim23-1 inh	tim23-1 conf
O=C(COC(=O)Cc1cccs1)Nc1cc(S(=O)(=O)N2CCOCC2)ccc1Cl	0	-	0	0	0	0	-
O=C(/C=C/c1ccccc1)NC(=S)Nc1ccccc1	0	0	0	0	0	0	-
CCOC(=O)c1sc(=NC(=O)c2ccco2)n(C)c1C	0	0	0	0	0	54	44
CCN=C1S/C(=C\c2cn(C(C)=O)nc2-c2ccccc2)C(=O)N1CC	0	0	0	0	0	52.8	48.0
COc1ccc(-c2cc(C(F)(F)F)nc(SCC(=O)N3CCOCC3)n2)cc1OC	0	0	0	0	0	0	-
COc1ccc(-c2noc(CCC(=O)N3CCN(c4ccc(F)cc4)CC3)n2)cc1	0	-	0	-	0	0	-
COc1ccc2c(c1)-c1nc(NC(=O)c3cccs3)sc1CC2	0	0	0	0	0	53.4	48.5
CNC(=S)N/N=C/c1ccc(-c2ccc(C(=O)O)cc2)o1	0	0	0	0	0	50	44
Cc1nn(C)c(C)c1NC(=O)C12CC3CC(CC(C3)C1)C2	0	0	0	0	0	0	-
CN1CCN(CC(=O)Nc2nc(-c3ccccc3)cs2)CC1	0	0	0	0	0	0	-
COC(=O)COc1ccc(-c2nccc(-c3ccc(Br)cc3)n2)cc1	0	0	0	0	0	0	-
CCN=c1scc(-c2ccc(F)cc2)n1/N=C/c1ccccn1	0	0	0	0	0	58	70
O=C(Nc1ccccc1-c1nnn(CC(=O)N2CCCc3ccccc32)n1)c1ccc(Cl)cc1	0	0	0	0	0	56.2	0
Cc1cc(C)c2c(n1)sc1c(N3CCCCC3)ncnc12	0	-	0	0	0	0	-
Cc1cc(C)n2nc(C(=O)N/N=C/c3c4ccccc4cc4ccccc34)nc2n1	0	0	0	0	0	0	-
Cc1ccc(-c2nc(N)c3c(-c4ccc(C)cc4)nn(C(C)(C)C)c3n2)cc1	-	0	0	0	0	0	-
O=c1ccc(/C=C/c2ccccc2)nn1Cc1ccc(F)cc1	0	0	0	0	0	0	-
Cn1nnnc1Sc1ncnc2scc(-c3cc4ccccc4o3)c12	0	-	0	0	0	71	39
CN1CCN(C2=Cc3ccc(Cl)cc3Sc3ccc(F)cc32)CC1	0	0	0	0	0	0	-
O=C1C=C(c2cccc3c2oc2ccccc23)C[C@@H](c2ccc(F)cc2)C1	0	-	0	0	0	0	-
Fc1cccc(/C=C2\CCCC3=C2NC(=S)NC3c2cccc(F)c2)c1 (configuration not stated)	0	0	0	0	0	0	-
Nn1cnnc1N/N=C/c1cc(Br)cc(Br)c1O	0	0	0	0	0	57	60
Cc1ccc(/C=N/NC(=O)c2ccc(OC3CCCC3)cc2)o1	0	0	0	0	0	58	55
CC(C)(C)c1ccc(NC(=O)CON=C(N)c2ccccc2)cc1	0	-	0	0	0	0	-
CC(NC(=S)NC(=O)c1cccs1)c1ccccc1 (configuration not stated)	0	-	0	0	0	52.4	45.0
SMILES	V-ATPase pH	NALP1 yeast inh	TIM10 inh	NLRP3 yeast inh	tim10-1 inh	tim23-1 inh	tim23-1 conf
COc1cc(C(=O)NCc2cc(C)nc3ccccc23)cc(OC)c1OC	0	0	0	0	0	0	-
CCc1nnc(NC(=O)c2n[nH]c(=O)c3ccccc23)s1	0	-	0	0	0	0	-
CC(C)CC(=O)NS(=O)(=O)c1ccc(NC(=O)c2ccco2)cc1	0	0	0	0	0	0	-
O=C(Cn1nc(Cl)nc1Cl)c1ccc2c(c1)OCCO2	0	0	0	0	0	55	0
CCOc1ccc(-c2nc(N)ncc2Oc2ccc(OC)cc2)c(O)c1	0	0	0	0	0	56	62
CCc1nc(Nc2cc(OC)ccc2OC)c2oc3ccccc3c2n1	0	0	0	0	0	0	-
O=C(CCl)c1ccc(Cc2ncc(C(F)(F)F)cc2Cl)s1	0	0	0	0	0	52	0
CC(c1ccccc1)n1c(-c2cccs2)nc2c(c(=O)c3ccccc3n2C)c1=O (configuration not stated)	0	-	0	0	0	51	0
O=c1c2ccccc2nc2n1CCS2	0	0	0	0	0	0	-
COc1ccccc1[C@@H]1C(c2ccccc2)=NN(c2ccc(Br)cc2)[C@H]1C(=O)N1CCOC1=O	0	-	0	-	0	52.8	0
CCc1nnc(NC(=O)CSc2nc3c(cc2C#N)CCC3)s1	0	0	0	0	0	93.8	0
COc1cccc(-n2nnnc2SCC(=O)N2CCCc3ccccc32)c1	0	0	0	0	0	58	54
CN(C(=O)c1ccco1)c1nnc(C23CC4CC(CC(C4)C2)C3)s1	0	0	0	0	0	55	59
COc1ccc(C(=O)N/N=C/c2ccc(OC)c(COc3ccc(F)cc3F)c2)cc1	0	0	0	0	0	55	40
Cc1ccc(S(=O)(=O)CCC(=O)Oc2ccc3c(C)cc(=O)oc3c2)cc1	0	-	0	0	0	0	-
CCOc1ccc(-c2nc(N)ncc2-c2ccc(Cl)cc2)c(O)c1	0	0	0	0	0	54	0
Cc1ccc(C(=O)C2=C(O)C(=O)N(Cc3cccnc3)C2c2cccc(Oc3ccccc3)c2)o1 (configuration not stated)	-	0	0	0	0	0	-
Nc1n[nH]c(C2CC2)c1N=Nc1ccc(Cl)cc1	0	0	0	0	0	69	0
CCn1c(SCC(O)c2ccccc2)nnc1-c1ccccc1 (configuration not stated)	0	0	0	0	0	0	-
CCOc1cc(-c2sc(Nc3cc(C)ccc3OC)n[n+]2-c2ccccc2)ccc1OC	0	-	0	0	0	0	-
CC(C)(C)C(=O)c1sc(Nc2ccccc2)nc1N	0	0	0	0	0	53.3	40.9
C/C(=N\Nc1nc(C)cc(-c2ccccc2)n1)c1ccc(O)cc1	0	0	0	0	0	50	49
COc1ccc(NC(=O)c2cc(S(=O)(=O)NCC3COc4ccccc4O3)ccc2F)cc1 (configuration not stated)	0	0	0	0	0	57.7	65.1
Brc1ccc(-c2csc(Nc3nc(-c4ccc(Br)cc4)cs3)n2)cc1	0	0	0	0	0	53.4	0
C=CCc1ccccc1OCC(=O)N/N=C/c1ccc(OC(C)=O)cc1OC(C)=O	0	0	0	0	0	62.6	54.6
CC(=O)NC1c2ccccc2C(=O)N1Cc1ccccc1 (configuration not stated)	0	0	0	0	0	0	-
O=C(NNC(=S)NC(=O)c1ccccc1[N+](=O)[O-])c1ccccc1[N+](=O)[O-]	0	0	0	0	0	0	-

Compound activity as filed in PubChem.
